# Data reported in PubChem BioAssay (Tox21).
# Unmarked numbers belong to inactive results. Where a call stands in place of a potency, no number is given. Active and inactive are the calls of the source. Unless noted, calls follow the shape of the dose curve; as a rule, active = well fitted inhibition curve with a large enough effect in the repeat runs (not every such curve was filed as active); inconclusive = weak or mixed curves; inactive = flat fitted curve, though single readings scatter.
# Biological target: Thyrotropin-releasing hormone receptor (Homo sapiens) (UniProt P34981)
# Test: qHTS assay to identify small molecule antagonists of the thyrotropin-releasing hormone receptor (TRHR) signaling pathway (AID 1346877)
# Conditions: TRHR-HEK293, TRH-induced calcium fluorescence, antagonist mode; series mostly up to 51.3 µM
# In short: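 In this cell-based calcium flux format, HEK293 cells expressing TRHR received test compound for 5 min before the agonist TRH (1 nM final). Dye loading lasted 2 h at 37 °C.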
# Sequence of Thyrotropin-releasing hormone receptor (Homo sapiens) (P34981 whole entry, looked up): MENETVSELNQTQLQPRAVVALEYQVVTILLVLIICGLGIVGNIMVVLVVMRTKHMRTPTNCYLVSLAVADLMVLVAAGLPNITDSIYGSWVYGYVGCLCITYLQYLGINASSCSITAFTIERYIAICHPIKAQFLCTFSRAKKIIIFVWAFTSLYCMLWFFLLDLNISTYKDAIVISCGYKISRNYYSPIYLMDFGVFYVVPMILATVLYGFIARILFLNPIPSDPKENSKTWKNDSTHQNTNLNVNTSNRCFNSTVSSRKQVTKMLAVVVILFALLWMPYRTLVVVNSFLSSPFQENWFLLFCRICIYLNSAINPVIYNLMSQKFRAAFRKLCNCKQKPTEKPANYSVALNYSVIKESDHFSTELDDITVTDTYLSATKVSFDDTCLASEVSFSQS
SMILES,Potency,"activity, negative = inhibition"
CC(=O)C1=C(C)[C@@H]2C[C@@]3(C1)[C@H](C)CC[C@H]3C2(C)C,inactive,
COC(=O)/C=C/c1ccccc1,inactive,
CC(C)(O)CCC(C)(C)O,inactive,
COC(=O)c1cccc(C(=O)OC)c1,inactive,
CCCCN(CCO)CCCC,inactive,
O=C1NCC2(CCN(CCc3ccccc3)CC2)O1,inactive,
CC(=O)Nc1ccc(C(=O)CCl)cc1,inactive,
O=C(O)CCc1ccccc1,inactive,
C1COC(NC(C2CC2)C2CC2)=N1,inactive,
CCCNC(C)C(=O)Nc1ccccc1C (centres undefined),inactive,
Cc1ccnc2c1NC(=O)c1cccnc1N2C1CC1,inactive,
Cc1scc2c1N(C(=O)CN1CCN(C)CC1)c1ccccc1NC2=O,inactive,
NNCCc1ccccc1,inactive,
Nc1ccc(O)cc1,inactive,
C=CC(=O)OCCCCCCOC(=O)C=C,inactive,
CC(C)(C)c1ccccc1,inactive,

SMILES,Potency,"activity, negative = inhibition"
CCCCOCCOC(=O)c1ccccc1C(=O)OCCOCCCC,inactive,
CCCCC/C=C/CC1CC(=O)OC1=O (centres undefined),inactive,
NC(Cc1ccc(Cl)cc1)C(=O)O (centres undefined),,-6.16% [at 0.194 µM]
Nc1nc2ccccc2[nH]1,inactive,
CCC(CO)(CO)COCC(CC)(CO)CO,inactive,
CCOc1ccccc1C(N)=O,inactive,
Cc1cccc2n[nH]nc12,inactive,
CCCC(=O)c1ccccc1,inactive,
CC[C@@H](N)CO,inactive,
c1ccc2c(c1)CCCC2C1=NCCN1 (centres undefined),inactive,
CC(=O)OCC1=C(C(=O)O)N2C(=O)[C@@H](NC(=O)Cc3cccs3)[C@H]2SC1,inactive,
NC(N)=NC(=O)Cc1c(Cl)cccc1Cl,inactive,
CC1=C(C=O)C(C)(C)CC=C1,inactive,
Cc1occc(=O)c1OC(=O)C(C)C,inactive,
CCN1CCCC1CNC(=O)c1cc(S(=O)(=O)CC)c(N)cc1OC (centres undefined),inactive,
Clc1ccc2c(c1)C(N1CCNCC1)=Nc1ccccc1O2,inactive,

# Biological target: Thyrotropin-releasing hormone receptor (Homo sapiens) (UniProt P34981)
# Test: qHTS assay to identify small molecule agonists of the thyrotropin-releasing hormone receptor (TRHR) signaling pathway (AID 1346891; calls by dose curve)
# Conditions: TRHR-HEK293 calcium fluorescence, agonist mode; series mostly up to 57.6 µM
# In short: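 Cells: TRHR-Hek293, seeded and incubated 18 h. Dye loading: 2 h at 37 °C. Compound added from DMSO stock by pin tool. Read-out: kinetic calcium fluorescence over 3 min.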
SMILES,Potency,activation
CC(C)(O)CCC(C)(C)O,inactive,
CC(=O)Nc1ccc(C(=O)CCl)cc1,inactive,
O=C(O)CCc1ccccc1,inactive,
CC(C)(C)c1cc(C(C)(C)C)c(O)c(C(C)(C)C)c1,inactive,
Cc1scc2c1N(C(=O)CN1CCN(C)CC1)c1ccccc1NC2=O,inactive,
Nc1ccc(O)cc1,inactive,
C=CC(=O)OCCCCCCOC(=O)C=C,inactive,
COc1nc(C)nc(Cl)c1NC1=NCCN1,inactive,
CC(C)(C)c1ccccc1,inactive,
CCCCOCCOC(=O)c1ccccc1C(=O)OCCOCCCC,inactive,
Cc1cc(C(C)(C)C)c(O)c(C(C)(C)C)c1,inactive,
CCCCC/C=C/CC1CC(=O)OC1=O (centres undefined),inactive,
NC(Cc1ccc(Cl)cc1)C(=O)O (centres undefined),,0.0344% [at 0.218 µM]
CCC(CO)(CO)COCC(CC)(CO)CO,inactive,
Cc1cccc2n[nH]nc12,inactive,
CCCC(=O)c1ccccc1,inactive,
CC[C@@H](N)CO,inactive,
c1ccc2c(c1)CCCC2C1=NCCN1 (centres undefined),inactive,
NC(N)=NC(=O)Cc1c(Cl)cccc1Cl,inactive,
CC1=C(C=O)C(C)(C)CC=C1,inactive,
Cc1occc(=O)c1OC(=O)C(C)C,inactive,
CCN1CCCC1CNC(=O)c1cc(S(=O)(=O)CC)c(N)cc1OC (centres undefined),inactive,
